The panel holds about 83,000 compounds, 20% with a hit somewhere; the sample as a whole holds those more often.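 A percent growth of 40 corresponds to 60% growth inhibition; 0 means no net growth; -100 means all cells died. Active threshold: below 10.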 Values without a mark were called inactive. The source made the active and inactive calls.
Key:
Test in all cases: NCI-60 one-dose screen, 48 h (100 = growth as untreated, 0 = no growth, -100 = all killed)
Conditions in all cases: 10 µM unless noted
NCI-H23 lung = system: NCI-H23 lung
NCI-H226 lung = system: NCI-H226 lung
NCI-H322M lung = system: NCI-H322M lung
HOP-62 NSCLC = system: HOP-62 NSCLC
NCI-H460 lung = system: NCI-H460 lung
NCI-H522 lung = system: NCI-H522 lung
A549/ATCC NSCLC = system: A549/ATCC NSCLC
786-0 renal = system: 786-0 renal
COLO 205 colon = system: COLO 205 colon
DU-145 prostate = system: DU-145 prostate
K-562 leukemia = system: K-562 leukemia
MALME-3M melanoma = system: MALME-3M melanoma
MDA-MB-231 breast = system: MDA-MB-231 breast
RXF 393 renal = system: RXF 393 renal
SF-268 CNS = system: SF-268 CNS
SF-295 CNS = system: SF-295 CNS
SF-539 CNS = system: SF-539 CNS
UACC-257 melanoma = system: UACC-257 melanoma
M14 melanoma = system: M14 melanoma

| Compound | growth (NCI-H23 lung) | growth (NCI-H226 lung) | growth (NCI-H322M lung) | growth (HOP-62 NSCLC) | growth (NCI-H460 lung) | growth (NCI-H522 lung) | growth (A549/ATCC NSCLC) | growth (786-0 renal) | growth (COLO 205 colon) | growth (DU-145 prostate) | growth (K-562 leukemia) | growth (MALME-3M melanoma) | growth (MDA-MB-231 breast) | growth (RXF 393 renal) | growth (SF-268 CNS) | growth (SF-295 CNS) | growth (SF-539 CNS) | growth (UACC-257 melanoma) | growth (M14 melanoma) |
| --- | --- | --- | --- | --- | --- | --- | --- | --- | --- | --- | --- | --- | --- | --- | --- | --- | --- | --- | --- |
| COC1=C[C@]23CCC(=O)N2CCc2cc4c(cc2[C@@H]3[C@@H]1OC(=O)[C@H](C)O)OCO4 | 9.59% (active) | 11% | 69.7% | 46.6% | -5.4% (active) | -48.1% (active) | 7.1% (active) | 22.7% | 28.4% | 31.7% | 7.08% (active) | -28.6% (active) | 61.8% | 5.61% (active) | 66.2% | 29.7% | -34.5% (active) | 27.9% | 10.4% |
| Cc1ccc(C2CC(c3ccc(S(=O)(=O)NCCNc4nc(Nc5ccc(F)cc5)nc(N(C)C)n4)cc3)=Nc3c(N)nc(N)nc3N2)cc1 (centres undefined) | 65.3% | 62.7% | 70.2% | 87.7% | 38.2% | 58.5% | 68.4% | 42% | 54.8% | 76% | 8.57% (active) | 54.3% | 32.5% | 27.2% | 57.7% | 48% | -44% (active) | 75.4% | 41.5% |
| COc1ccc2c(c1)c(-c1cc3nc(-c4cn(C)c5ncccc45)cc(N)n3n1)cn2C | 0.244% (active) | -16.6% (active) | -8.29% (active) | -25.8% (active) | -25.5% (active) | -78.4% (active) | -30.6% (active) | -92% (active) | -74.1% (active) | -27.2% (active) | -31.2% (active) | -95.3% (active) | -82.8% (active) | -77.3% (active) | 11.9% | -79.4% (active) | -95.8% (active) | -78.7% (active) | -84.3% (active) |
| C=C1CCC2C3(C)COC(c4ccccc4)OC3CCC2(C)C1CC(NCc1ccccc1)C1=CCOC1=O (centres undefined) | 80.8% | 63.6% | 90.8% | 85.1% | 97% | 77.6% | 75.9% | 79.3% | 88.3% | 98.7% | 58.8% | 92.4% | 71.5% | 78.5% | 82.4% | 72% | 89.2% | 71.7% | 76% |
| O=C(CCN1C(=O)/C(=C/c2ccc(F)cc2)SC1=S)N1CCOCC1 | 67.9% | 74.2% | 80.2% | 109% | 68.6% | -79% (active) | 81.5% | 67.1% | 75% | 35.8% | 43% | 46.1% | 60.9% | 47.7% | 86.7% | 104% | 68.6% | 52% | 57.1% |
| Clc1cccc(N/N=C/c2c[nH]c3ccc(Br)cc23)n1 | 39.8% | 22.4% | 51.6% | 54.1% | 12.9% | -27.8% (active) | 30.2% | 13% | 31.9% | 64.1% | -26% (active) | 39% | -67.7% (active) | 31.6% | 40.8% | -9.75% (active) | -1.26% (active) | 57.6% | 15.2% |
| COc1ccc2c(c1)c(-c1cc3nc(-c4cn(C)c5ncc(Br)cc45)cc(N)n3n1)cn2C | -36.8% (active) | 0.447% (active) | -39.8% (active) | -21.1% (active) | -35.4% (active) | -72.1% (active) | -4.96% (active) | -94.8% (active) | -74.6% (active) | 26% | -33.5% (active) | -88.4% (active) | -73% (active) | -72.9% (active) | 12.4% | -67.2% (active) | -87.6% (active) | -74.3% (active) | -74.4% (active) |
| Cc1cccc(-c2nc(Nc3cccc(S(N)(=O)=O)c3)c3ccccc3n2)c1 | 39.6% | 54.3% | 52.2% | 80.2% | 37.6% | 4.87% (active) | 35.7% | 5.75% (active) | 51.9% | 57.3% | 10.2% | 75% | -13.6% (active) | 29.2% | 46.2% | 20.2% | -9.93% (active) | 87% | 54% |
| COc1c(F)ccc(C(=O)Nc2ccc3nc(NC(=O)C4CCCN(S(=O)(=O)c5ccc(Cl)cc5)C4)sc3c2)c1F (centres undefined) | 85.7% | 76% | 86.6% | 102% | 81.3% | 76.6% | 65.6% | 54.7% | 77.8% | 93.4% | 59.2% | 90.5% | 81.1% | 8.75% (active) | 77.4% | 63.6% | 66.8% | 82.4% | 75.6% |
| O=C(CN1C(=O)/C(=C/c2ccccc2Cl)SC1=S)N1CCOCC1 | 98% | 77.9% | 95.3% | 116% | 107% | -74.8% (active) | 97.8% | 80.4% | 100% | 78.1% | 27% | 76.3% | 94.3% | 77.4% | 106% | 107% | 91.7% | 94.3% | 85.3% |
| CNS(=O)(=O)c1ccc(Nc2ccc(C(F)(F)F)cc2)c(-c2cn(C)cn2)c1 | 72.9% | 48.8% | 59.1% | 95.3% | 33.7% | 36.5% | 37.1% | 61.2% | 53.1% | 62.3% | 21.5% | 68.1% | 60.3% | 52.1% | 41.5% | 43.7% | 64.4% | 64% | 49.8% |
| O=C(N1c2ccccc2Sc2ccccc21)n1ccc2cccnc21 | 77.9% | 81% | 74.7% | 77.5% | 48.7% | 56.3% | 75.8% | 77.4% | 62.8% | 86.6% | 19.5% | 75.5% | 69.3% | 83.7% | 80.8% | 81% | 76.6% | 61.1% | 70.1% |
| CC1=C(C#N)C2=NNCC(c3ccccc3)=NN2C(c2ccccc2)=C1 | 105% | 111% | 105% | 85.6% | 111% | 93.7% | 99.3% | 98.2% | 113% | 111% | 110% | 93.3% | 105% | 131% | 134% | 103% | 102% | 96.6% | 103% |
| CC(C)C(C(=O)O)n1c(O)c(/C=C2/C=c3cc4c(cc3=NC2=O)OCO4)sc1=S (centres undefined) | 98.4% | 101% | 103% | 115% | 114% | 99.4% | 110% | 105% | 115% | 115% | 109% | 98.4% | 99.2% | 116% | 111% | 102% | 104% | 107% | 103% |
| COc1ccc(-c2ccnc(SCc3cc4cc(OC)ccc4[nH]c3=O)n2)cc1 | 25.8% | 39.4% | 48.1% | 34.7% | 14.9% | 11.8% | 20.2% | 44.1% | 15.7% | 43.7% | 4.74% (active) | 36.7% | 22.7% | 7.02% (active) | 36.6% | 17.5% | 20.5% | 38% | 19.8% |
| CCCS(=O)(=O)N1CCCC(C(=O)Nc2nc3ccc(NC(=O)c4ccc(F)c(OC)c4F)cc3s2)C1 (centres undefined) | 33.9% | 27.9% | 75.6% | 68.4% | 55.9% | 39.9% | 57% | 37.6% | 31.6% | 72.7% | 27.6% | 52.7% | 62.9% | 8.45% (active) | 56.9% | 23% | 47.2% | 25.2% | 56.7% |

Source: PubChem BioAssay (NCI)
